From PubChem BioAssay (NCI)
About 83,000 compounds went through this panel and 20% of them were active in at least one assay; those are over-represented in the sample as a whole.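 Values shown are percent growth following 48 h exposure of cells in 96-well plates to a single concentration of compound; below 10 was considered active.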 Calls of active or inactive are those of the source.

These compounds were tested on MDA-MB-468 breast (assay: NCI-60 one-dose screen, 48 h (100 = growth as untreated, 0 = no growth, -100 = all killed)). Conditions: 10 µM unless noted.

Compound | growth
O=C1N(c2ccccc2)C(=S)N[C@]12[C@H](c1ccccc1)C1CCCN1[C@]21C(=O)NC2C=CC(Cl)=C[C@H]21 (stereo not given in full) | 99.7% (inactive)
Cc1ccc(/C=C/C(=O)c2ccc(N)cc2)c(C)c1 | 88.7% (inactive)
CCCCn1c(-c2ccc(C(=O)O/N=C(\N)c3ccc4c(c3)OCO4)cc2)nc(-c2ccccc2)c1-c1ccccc1 | 73.8% (inactive)
COc1ccc(/C=C2\SC(=Nc3cc(C)on3)NC2=O)cc1 | 95.6% (inactive)
COc1ccc(C=Nc2c(C(=O)Nc3cccc(Cl)c3C)sc3nc(C)c(C(=O)/C=C/c4ccc(OC)cc4)cc23)cc1 | 17.3% (inactive)
O=C(c1ccccc1)C1OC1c1ccc([N+](=O)[O-])cc1 (stereo not given) | 29.2% (inactive)
O=[N+]([O-])c1c(F)cccc1Nc1cccc(F)c1 | 127% (inactive)
Nc1cc(-c2ccccc2)ccc1O | 93.5% (inactive)
COc1ccc(-c2ccc(O)c(C(=O)/C=C/c3cc(OC)c(OC)c(OC)c3)c2)cc1 | 85.2% (inactive)
COc1ccccc1S(=O)(=O)Nc1ccc2c3c(cc(-c4ccoc4)nc13)C(=O)N2C | 39.7% (inactive)
c1cc2ccc1CNCCN1CCNCc3ccc(cc3)Oc3ccc(cc3)CNCCN(CCNCc3ccc(cc3)O2)CCNCc2ccc(cc2)Oc2ccc(cc2)CNCC1 | -77.6% (active)
Cc1c(Cl)cccc1NC(=O)c1sc2nc3c(cc2c1N)CCCC3 | 15.1% (inactive)
COc1ccc(-c2nc(-c3nc4ccc(C)cc4[nH]3)c3ccccn23)cc1 | 45.4% (inactive)
COc1ccc(N)c(-c2cc3c(c4c2[nH]c2ccc(OC)cc24)CCCC3)c1 | 94.5% (inactive)
O=C1C=CC(=O)N1c1ccc(O)cc1 | 88.9% (inactive)
CC(c1ccccc1)C(C(=O)c1ccccc1)c1ccccc1 (stereo not given) | 81.5% (inactive)
Cc1nc2ccccc2c(/C=C/c2ccc(Cl)cc2)c1C(=O)/C=C/c1cccs1 | 79.7% (inactive)
CC(=O)Nc1ccc(S(=O)(=O)c2ccnc3cc(Cl)ccc23)cc1 | 9.85% (active)
Cc1ccc(C(=O)Nc2ccc(CNCCN3CCNCC3)c(C(F)(F)F)c2)cc1C#Cc1cnc2cccnn12 | -83% (active)
N#CC1=C(N)OC2=C(C(=O)CCC2)C1c1ccco1 (stereo not given) | 115% (inactive)

Compound | growth
COc1ccc(C(=O)/C=C/c2c(OC)cc(OC)cc2OC)c(OC)c1 | -25.1% (active)
NC(=O)C1CCCN(Cc2c[nH]c3ccccc23)C1 (stereo not given) | 97.7% (inactive)
COc1cc(/C=C2\CN(S(=O)(=O)c3ccccc3)C/C(=C\c3cc(CN4CCCCC4)c(O)c(OC)c3)C2=O)cc(CN2CCCCC2)c1O | 53.2% (inactive)
CCN=c1sc2c(n1NC(=O)c1cc3ccc1CCc1ccc(cc1)CC3)C(=O)c1ccccc1C2=O | -33.7% (active)
N#CC1=C(N)n2nc(-c3ccncc3)nc2NC1c1cccc2ccccc12 (stereo not given) | 76.1% (inactive)
CC/C=C1/C(=O)C=C[C@@H]1C/C=C\CCCC(=O)OC | 77.6% (inactive)
C#CCNCCN1C(=O)c2ccc3c4c(ccc(c24)C1=O)C(=O)N(CCNCC#C)C3=O | 17.1% (inactive)
O=S(=O)(NCCNc1nccc(-c2c(-c3ccc(F)cc3)nc3sccn23)n1)c1ccc2ccccc2c1 | 76.4% (inactive)
CCN1CCN(C(=O)[C@]23CC[C@@H](C)[C@H](C)[C@@H]2C2=CC[C@@H]4[C@@]5(C)C/C(=C/c6cccnc6)C(=O)C(C)(C)[C@@H]5CC[C@@]4(C)[C@]2(C)CC3)CC1 | 16.4% (inactive)
OCCNc1ccccc1 | 99.4% (inactive)
CCCCCCCCCCCCCCCCCC1=NC(C)(C)CN1C(C)(C)CO | -100% (active)
CC(=O)CSC(C)=O | 99.1% (inactive)
CC(C)C(C)C(N)C(=O)O (stereo not given) | 107% (inactive)
CCCCCCOc1ccc(/C=N/Nc2cc(C)nc3ccc(Cl)cc23)cc1 | -56.7% (active)
FC(F)(F)c1cc(-c2nnc3n2N=C(Cl)CS3)cc(C(F)(F)F)c1 | 84.4% (inactive)
O=C1c2ccccc2C(=O)c2c1ccc(C(Br)Br)c2[N+](=O)[O-] | -66.5% (active)
Oc1cccnc1CN1CCCC1 | 104% (inactive)
c1ccc(CCNc2c3ccccc3nc3ccccc23)cc1 | -11.4% (active)
c1csc([C@@H]2C[C@@H]3Cc4ccc5ccccc5c4N2O3)c1 | 99.2% (inactive)
CCOC(=O)/C(C#N)=C(/CC)OCC | 113% (inactive)
